# Assay outcomes deposited in PubChem BioAssay by ICCB-Longwood Screening Facility, Harvard Medical School.
# Sa helicase inh: blocks Staphylococcus aureus DNA helicase | purified S. aureus helicase, fluorescence unwinding assay | inhibition, % (concentration not given with the values) | hit rate 0.05% among 120,000; in the data active means inhibition above about 25%, passing the limit was not always enough;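 further: 0% = mean of negative control wells and 100% = mean of positive control wells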
# Sa growth inh: blocks Staphylococcus aureus growth; S. aureus RN4220 growth, OD600, 20 h, 42 °C; active compounds read low; relative growth, % (concentration not given with the values); hit rate 0.53% among 170,000; AID 720641;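 active means relative growth at most 50% at the other temperature and 20+ points below 30 °C, or under 10% at both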
# * = called active by the depositor; · = not tested or not shown. The sample as a whole holds a higher share of hits than the screen did.
SMILES,Sa helicase inh,Sa growth inh
CCCN(C(=O)[C@H]1[C@@H]2C[C@@H]3[C@H]1C(=O)O[C@@H]3C2)c1c(C)cc(C)cc1C,-17,109
CCCCC(=O)Nc1nnc(-c2ccc(Cl)s2)o1,5,8.8*
CC1CC(=O)Nc2ccccc2N1C(=O)c1cccs1 (stereo not given),-11,92
Clc1ccc(/C=N/c2ccccn2)cc1,12,1.3*
O=C(O)COc1ccc(NS(=O)(=O)c2cccc3nsnc23)cc1,13,90
O=C(Nc1nnc(-c2ccc3c(c2)CCCC3)o1)C1CCCCC1,-17,·
CCOC(=O)c1sc(SC#N)c(-c2ccccc2)c1N,25,1.1*
Cc1[nH]nc(-c2ccc(O)c(C)c2O)c1Oc1ccccc1,-11,89
COC(=O)c1ccc2c(=O)[nH]c(COC(=O)c3ccc4c(c3)OCO4)nc2c1,-9,97
OCc1ccc(OCc2ccc(F)cc2)cc1,·,113
O=C(N=Nc1c(O)[nH]c(=O)[nH]c1=O)c1ccccn1,5,101
Cn1c(SCCCn2c(=O)[nH]c3ccccc32)nnc1C1COc2ccccc2O1 (stereo not given),-1,96
CC1=C(C(=O)O)N2C(=O)[C@@H](NC(=O)[C@H](N)c3ccccc3)[C@H]2SC1,·,92
O=C(N1CCCC1)N1c2ccccc2C=Cc2ccccc21,-6,84
CCN(Cc1ccccc1)C(=O)Nc1c[nH]c2ccccc12,-13,3.6*
FC(F)(F)c1ccc2nc(SCc3ccc(Br)cc3)[nH]c2c1,·,6.8*
